From PubChem BioAssay (Tox21)
Values joined by “and” are separate entries in the source; they are usually repeats but may differ in a detail not shown here. Equal entries are not always repeated. Results filed as inconclusive are left out. A structure can be active in one record and inactive in another. Active and inactive are the calls of the source. Unless noted, calls come from the whole dose curve; as a rule, active = well fitted curve in the direction sought with a large enough effect in the repeat runs; inconclusive = weak or mixed curves; inactive = no such curve, though single readings can be large; an effect the other way counts as inactive or inconclusive.

Columns and labels:
[1] = molecular target: Aryl hydrocarbon receptor (Homo sapiens) (UniProt P35869); experiment: qHTS assay to identify small molecule that activate the aryl hydrocarbon receptor (AhR) signaling pathway (AID 743085); note: nearly all actives have a fitted effect of over 15% in size; note: potency is the fitted concentration of half-maximal effect;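 for activation: HG2L7.5c1 human HepG2 liver cells with stably integrated DRE-driven firefly reporter; series mostly up to about 70 µM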
Outline: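 Luminescence (ONE-Glo) from a dioxin-responsive-element luciferase reporter in HG2L7.5c1 HepG2 cells after 24 hr compound exposure at 37C; viability measured by CellTiter-Fluor fluorescence beforehand.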

[2] = qHTS assay to identify small molecule that activate the aryl hydrocarbon receptor (AhR) signaling pathway - cell viability counter screen (AID 743086);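 note: HepG2 liver cells carrying the AhR DRE luciferase reporter; series mostly up to about 70 µM; nearly all actives have a fitted effect of over 45% in size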
Outline: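 Cytotoxicity counter screen: CellTiter-Fluor signal (30 min, 37 C) in 4000 HepG2 cells/well carrying the DRE-luciferase reporter, following 24 h compound exposure at 37 C.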

[3] = molecular target: Peroxisome proliferator-activated receptor gamma (Homo sapiens) (UniProt P37231); experiment: qHTS assay to identify small molecule antagonists of the peroxisome proliferator-activated receptor gamma (PPARg) signaling pathway (AID 743191; calls by dose curve; note: nearly all actives have a fitted effect of over 30% in size; note: potency is the fitted concentration of half-maximal effect)
Outline: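 Beta-lactamase reporter under UAS control in HEK293H PPARg-bla cells; compound treatment 17 h at 37C. Read-out: fluorescence intensity after 1 h room-temperature incubation with LiveBLAzer B/G FRET substrate.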

[4] = qHTS assay to identify small molecule antagonists of the peroxisome proliferator-activated receptor gamma (PPARg) signaling pathway - cell viability counter screen (AID 743194); conditions: Potency: co-treated with 50 nM rosiglitazone unless noted; note: nearly all actives have a fitted effect of over 55% in size; note: potency is the fitted concentration of half-maximal effect
Outline: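 Viability was measured as CellTiter-Glo luminescence in GeneBLAzer PPARg UAS-bla HEK293H cells. These cells had been exposed 17 h at 37 C to compounds together with rosiglitazone at 50 nM final, with the beta-lactamase readout taken in the same wells.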

[5] = qHTS assay for small molecule activators of the heat shock response signaling pathway - cell viability counter screen (AID 743209); note: nearly all actives have a fitted effect of over 50% in size; note: potency is the fitted concentration of half-maximal effect
Outline: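 HSE-bla HeLa cells plated overnight, then exposed to Tox21 compounds (23 nL in DMSO) for 5 h at 37 C. After the bla reporter read, CellTiter-Glo was added in the same wells and luminescence read after 30 min at room temperature.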

[6] = qHTS assay for small molecule activators of the heat shock response signaling pathway (AID 743210; active = well fitted activation curve with a large enough effect in the signal ratio in the repeat runs, with a control signal flat, not every such curve was filed as active; the % refers to the signal ratio;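 note: HeLa cells with beta-lactamase reporter driven by heat shock elements; series mostly up to about 63 µM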)
Outline: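 HeLa HSE-bla cells, overnight plating; cpd in DMSO 5 h, 37 C; LiveBLAzer B/G FRET substrate 2.5 h RT; fluorescence intensity read.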

[7] = molecular target: Peroxisome proliferator-activated receptor gamma (Homo sapiens) (UniProt P37231); experiment: qHTS assay to identify small molecule agonists of the peroxisome proliferator-activated receptor gamma (PPARg) signaling pathway (AID 743094; active = well fitted activation curve with a large enough effect in the signal ratio in the repeat runs, not every such curve was filed as active; the % refers to the signal ratio; note: potency is the fitted concentration of half-maximal effect)
Outline: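 GeneBLAzer PPARg UAS-bla HEK293H cells were plated, rested 5 h, then exposed to compounds for 17 h at 37C. Beta-lactamase activity was read by LiveBLAzer B/G FRET substrate fluorescence after 1 h at room temperature.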

[8] = qHTS assay for small molecule agonists of the antioxidant response element (ARE) signaling pathway - cell viability counter screen (AID 743203; calls by dose curve; note: nearly all actives have a fitted effect of over 55% in size; note: potency is the fitted concentration of half-maximal effect)
Outline: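 ARE-bla HepG2 cells were plated, rested 5 h at 37C/5% CO2, then exposed to compounds in DMSO for 16 h. Viability was read as CellTiter-Glo luminescence after 30 min at room temperature, in the same wells as the ARE screen.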

[9] = qHTS assay to identify small molecule agonists of the peroxisome proliferator-activated receptor delta (PPARd) signaling pathway - cell viability counter screen (AID 743211); note: nearly all actives have a fitted effect of over 55% in size; note: potency is the fitted concentration of half-maximal effect
Outline: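 Viability was measured as CellTiter-Glo luminescence (30 min, room temperature) in the same wells as the beta-lactamase readout. GeneBLAzer PPARd UAS-bla HEK293H cells received compound after 5 h plating and were incubated 17 h at 37 C.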

Measured: Potency

Sequence of Peroxisome proliferator-activated receptor gamma (Homo sapiens) (P37231 whole entry, looked up): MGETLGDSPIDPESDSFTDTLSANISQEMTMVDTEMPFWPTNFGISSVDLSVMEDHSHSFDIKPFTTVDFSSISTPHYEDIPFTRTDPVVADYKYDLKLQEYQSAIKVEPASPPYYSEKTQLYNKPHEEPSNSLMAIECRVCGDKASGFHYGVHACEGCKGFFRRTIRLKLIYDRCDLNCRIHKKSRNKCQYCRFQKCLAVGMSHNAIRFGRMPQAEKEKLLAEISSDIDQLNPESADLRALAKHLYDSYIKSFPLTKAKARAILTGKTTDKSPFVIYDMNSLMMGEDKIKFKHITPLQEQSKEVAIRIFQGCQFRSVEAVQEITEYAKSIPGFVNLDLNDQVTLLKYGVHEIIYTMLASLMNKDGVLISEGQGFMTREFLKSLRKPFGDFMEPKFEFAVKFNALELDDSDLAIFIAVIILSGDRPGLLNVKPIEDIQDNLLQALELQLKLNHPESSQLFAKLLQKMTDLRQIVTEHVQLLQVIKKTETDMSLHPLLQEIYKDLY
Sequence of Aryl hydrocarbon receptor (Homo sapiens) (P35869 whole entry, looked up): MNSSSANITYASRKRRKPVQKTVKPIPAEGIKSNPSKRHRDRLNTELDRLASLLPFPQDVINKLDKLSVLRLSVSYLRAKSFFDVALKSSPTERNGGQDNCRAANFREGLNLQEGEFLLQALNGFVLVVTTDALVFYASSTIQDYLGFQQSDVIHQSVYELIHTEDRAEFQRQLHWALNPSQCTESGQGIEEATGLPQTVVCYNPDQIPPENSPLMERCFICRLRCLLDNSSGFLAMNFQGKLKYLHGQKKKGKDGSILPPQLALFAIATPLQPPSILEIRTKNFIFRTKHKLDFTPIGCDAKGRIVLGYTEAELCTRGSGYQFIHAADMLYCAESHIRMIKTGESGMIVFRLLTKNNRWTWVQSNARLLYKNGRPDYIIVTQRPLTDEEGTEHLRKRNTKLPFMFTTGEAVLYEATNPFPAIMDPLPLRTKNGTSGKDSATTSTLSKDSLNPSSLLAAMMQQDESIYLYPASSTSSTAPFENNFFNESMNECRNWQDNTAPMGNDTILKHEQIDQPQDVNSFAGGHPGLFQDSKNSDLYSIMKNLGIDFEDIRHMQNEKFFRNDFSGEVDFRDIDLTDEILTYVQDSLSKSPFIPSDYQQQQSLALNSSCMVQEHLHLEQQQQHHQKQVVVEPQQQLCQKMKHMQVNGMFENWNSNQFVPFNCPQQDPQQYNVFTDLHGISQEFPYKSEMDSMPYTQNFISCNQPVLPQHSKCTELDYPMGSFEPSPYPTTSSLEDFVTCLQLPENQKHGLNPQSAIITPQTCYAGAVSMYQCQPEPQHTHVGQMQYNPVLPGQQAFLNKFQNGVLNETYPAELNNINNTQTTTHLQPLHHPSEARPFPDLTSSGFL

Cc1cc(C)cc(OP(=O)(Oc2cc(C)cc(C)c2)Oc2cc(C)cc(C)c2)c1
active: [1] 9.84 µM
inactive: [2] | [3] | [4] | [5] | [6]

ClC1=C(Cl)[C@]2(Cl)[C@H]3[C@H]([C@H]4C=C[C@H]3C4)[C@@]1(Cl)C2(Cl)Cl
not listed: [3] | [4] | [9]
inactive: all other assays above

CCOC(=O)CC(=O)CCl
active: [7] 21.9 µM
inactive: [1] | [2] | [8] | [9]

C[C@]12CC[C@@H]3c4ccc(OC(=O)N(CCCl)CCCl)cc4CC[C@H]3[C@@H]1CC[C@@H]2O
not listed: [3] | [5] | [8]
inactive: all other assays above

O=C(NC(=O)c1c(F)cccc1F)Nc1cc(Cl)c(OC(F)(F)C(F)F)c(Cl)c1
active: [1] 0.137 µM
not listed: [7]
inactive: all other assays above

CC1CCC(C(C)C)C(OC(=O)c2ccccc2N)C1 (centres undefined)
inactive: [1] | [2] | [7] | [8]
active: [9] 24.2 µM

ClC1=C(Cl)[C@]2(Cl)[C@@H]3[C@@H]4C[C@@H]([C@H]5O[C@@H]45)[C@@H]3[C@@]1(Cl)C2(Cl)Cl
active: [4] 43.6 µM | [8] 54.5 µM | [5] 48.9 µM | [9] 49 µM
inactive: [1] | [2] | [7]

CCC(C)(C)C(=O)OC1=C(c2ccc(Cl)cc2Cl)C(=O)OC12CCCCC2
inactive: [1] | [2] | [9]
active: [7] 1.74 µM | [8] 30.6 µM | [5] 54.9 µM

Oc1c(Cl)c(Cl)cc(Cl)c1Cl
inactive: [1] | [2] | [4] | [5]
active: [3] 3.78 µM

Clc1ccc(C(c2ccccc2Cl)C(Cl)(Cl)Cl)cc1 (centres undefined)
inactive: [1] | [2] | [7] | [5]
active: [8] 61.5 µM | [9] 49.3 µM and 28.7 µM

Nc1ccccc1C(=O)OC/C=C/c1ccccc1
active: [1] 61.3 µM | [8] 68.7 µM | [5] 34.8 µM | [9] 39 µM
inactive: [2] | [7]

COP(=O)(OC)SCn1c(=O)oc2cc(Cl)cnc21
active: [1] 43.3 µM | [8] 48.6 µM
inactive: [2] | [7] | [4] | [6]

Oc1ccc(C(c2ccc(O)cc2)(C(F)(F)F)C(F)(F)F)cc1
active: [1] 6.86 µM | [4] 43.6 µM
inactive and 54.9 µM (active): [9]
inactive: [2] | [7] | [5] | [6]
